An excerpt weighted towards active compounds, which were near 4.7% of everything screened.
D1 antag: antagonists of human D1 dopamine receptor. AID 504652. actives 3.2% (n = 360,000). HEK293 TREx D1 cells, calcium flux, dopamine EC80; active compounds read low. activity change, negative = inhibition, % at 10 µM; in the data active means activity change below about -30%; further: on the % scale 0 is the no-effect control and ±100 the full control effect
Target sequence (P21728 whole entry, looked up): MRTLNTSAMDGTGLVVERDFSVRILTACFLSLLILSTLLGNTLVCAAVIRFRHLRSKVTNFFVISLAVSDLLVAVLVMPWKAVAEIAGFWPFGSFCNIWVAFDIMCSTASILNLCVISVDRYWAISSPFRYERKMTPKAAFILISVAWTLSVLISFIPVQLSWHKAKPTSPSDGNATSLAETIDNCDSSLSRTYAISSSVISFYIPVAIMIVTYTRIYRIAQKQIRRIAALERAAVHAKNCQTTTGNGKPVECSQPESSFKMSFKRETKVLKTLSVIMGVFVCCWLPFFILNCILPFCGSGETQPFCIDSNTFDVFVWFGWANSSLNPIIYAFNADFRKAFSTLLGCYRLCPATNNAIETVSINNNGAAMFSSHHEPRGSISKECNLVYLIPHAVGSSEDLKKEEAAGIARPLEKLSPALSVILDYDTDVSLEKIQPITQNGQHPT
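Antagonism measured as reduced calcium response to an EC80 dopamine addition following 180 s compound pre-read; cells were inducible HEK293 Trex D1 plated overnight at 30 C, read kinetically at 1 cycle/sec.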
D1 PAM: potentiators of human D1 dopamine receptor; P21728; HEK293 TREx D1 cells, calcium flux, dopamine EC20 potentiation; potentiation, % at 10 µM; actives 0.036% (n = 360,000); AID 504651; in the data active means potentiation above about 30%; further: 0% is about no effect
TRHR PAM: allosterically enhances the human TRH receptor; TRHR cells, fluo-8 calcium fluorescence, EC20 TRH enhancement; enhancement, % at 2 µM; actives 0.66% (n = 360,000); AID 493056; in the data active means enhancement above about 30%; further: 0% is about no effect
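TRHR-expressing cells loaded with fluo-8 calcium dye were read kinetically (ex 480/em 530) during compound addition, then stimulated with an EC20 of TRH (10 nM final). Enhancement of the Gq-mediated intracellular calcium response was scored.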
TRHR ag: agonists of human TRH receptor. P34981. TRHR cells, calcium flux fluo-8, FDSS agonist mode. activation, % at 2 µM. actives 0.18% (n = 360,000). AID 493084; further: 0% is about no effect
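In this calcium-flux screen, cells bearing human TRHR are dye-loaded with fluo-8, baselined for 10 cycles, then exposed to library compounds; positive kinetic calcium responses during the agonist phase mark hits, with TRH as control.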
D1 ag: agonists of human D1 dopamine receptor; P21728; HEK293 T-REx D1 cells, calcium flux, agonist mode; activation, % at 2 µM; actives 1% (n = 360,000); further: 0% is about no effect
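Tetracycline-induced HEK293 TREx D1 cells, force-coupled to calcium signalling, were dye-loaded with a no-wash calcium kit. Compound was pin-added after a 10 s baseline. Fluorescence was read kinetically at 1 cycle/s for 180 s, with calcium rises flagged as agonism.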
* = called active by the depositor; · = not tested or not shown. Unless noted, no stated cut-off is given here; in the data, active means activation above about 30%; inactive means the rest.

SMILES	D1 antag	D1 PAM	TRHR PAM	TRHR ag	D1 ag
Cc1ccc(C(C)C)c(OCC(=O)Nc2cccc(S(=O)(=O)NC3=NCCCCC3)c2)c1	1	-2	-3	3	12
COc1ccc(-c2cnnn2-c2ccc(NC(=O)c3c(F)cccc3F)cc2)cc1	-17	-3	-2	0	12
Cc1cn2c(=O)cc(COc3ccc(NC(=O)c4cccc(F)c4)cc3)nc2s1	-41*	-6	10	-2	1
COc1cccc(NC(=S)N2CCc3cc(OC)c(OC)cc3C2)c1	-9	-2	1	0	3
Cc1nc2ccc(NC(=O)c3cccc(S(=O)(=O)N(C)c4ccccc4)c3)cc2s1	-2	-7	4	0	13
Cc1ccc(-c2cc(Cc3ccc(F)cc3)c(=O)[nH]n2)cc1	-47*	-11	1	0	0
CCn1nc(C)c(CNC(=O)CCc2nnc(Cc3c[nH]c4ccccc34)o2)c1C	-49*	-8	-4	-1	2
COC(=O)c1ccc(C)c(N(CCO)CCO)c1	-43*	-7	2	0	1
Cc1cc(C(=O)NC2CCCCC2C)c2ccccc2n1 (stereo not given)	14	2	-2	0	2
Cc1cc(C(=O)NCc2cccc(Cl)c2)c2ccccc2n1	-33*	-11	4	-1	2
COc1ccc(NC(=O)CCC(=O)Nc2nnc(CC(C)C)s2)cc1Cl	0	4	9	1	1
O=C(Nc1cccc(F)c1)c1sc(Cl)nc1-c1ccccc1	-36*	0	-3	1	4
COCCNC(=O)/C(C#N)=C/c1c(N2CCN(C)CC2)nc2c(C)cccn2c1=O	-25	-6	5	0	2
FC(F)(F)c1cccc(NC(=S)NC2CCCC2)c1	-36*	-5	3	0	21
COc1ccc(-c2cn(Cc3ccc(C(N)=O)cc3)c(-c3ccncc3)n2)cc1	-5	-1	-1	-1	0
CCCCN(C)C1=CC2=CC(=C(C#N)C#N)CCC2CC1 (stereo not given)	-85*	1	-9	261*	490*
Cc1c(/C=N/NC(=O)C(NC(=O)c2ccc3c(c2)OCO3)C(C)C)c2ccccc2n1C (stereo not given)	-15	0	32*	6	-1
O=C(Nc1cc(C(F)(F)F)ccc1Cl)c1cc(S(=O)(=O)NCc2ccccc2)ccc1F	-71*	-3	-2	0	-2
NS(=O)(=O)c1ccc(NC(=O)CCn2c(=O)oc3ccccc32)cc1	10	1	12	1	2
CC(C)CC(OC(=O)CNC(=O)c1ccccc1)C(=O)Nc1cc(C(F)(F)F)ccc1Cl (stereo not given)	-27	-2	-8	-2	5
CCOC(=O)C1(CC2CC2)CCN(Cc2cn[nH]c2-c2cccc(F)c2)CC1	-38*	-7	-4	2	1
Cn1cc(C(=O)Nc2ccc3c(c2)CCC3)cn1	-31*	-4	-1	0	1
CC(=O)c1ccc(N2CCN(C(=O)CCCCn3c(=O)[nH]c4ccccc4c3=O)CC2)cc1	-32*	-5	2	0	5
COc1ccc(N=CC2=C(O)CC(C)(C)CC2=O)cc1	2	-5	38*	0	3
NC(=O)c1nsc(C(=O)N(Cc2cccnc2)C(C(=O)NCc2ccc(F)cc2)c2ccc(F)cc2)c1N (stereo not given)	10	0	-6	0	1
SMILES	D1 antag	D1 PAM	TRHR PAM	TRHR ag	D1 ag
O=C(Nc1ccc(C(F)(F)F)cc1)c1ccccc1Br	-38*	-7	1	0	4
CCN(Cc1ccccc1)Cc1nnnn1Cc1ccccc1	-73*	2	0	0	3
COc1cc(S(=O)(=O)N(Cc2ccccn2)Cc2ccccc2Cl)ccc1-n1cnnn1	-24	-6	-2	0	3
CCCCc1cc(=O)oc2cc(OCC(=O)N(CC)CC)ccc12	13	0	0	-2	2
OC(COc1ccccc1F)CN1CCC(Cc2ccccc2)CC1 (stereo not given)	-42*	-18	-5	1	16
CN(C)c1ccc(/C=C2\SC(N3CCCCC3)=NC2=O)cc1	-17	29	0	12	37*
CCOC(=O)c1ccc(NC(=S)N2CCCC(C(=O)N3CCCC3)C2)cc1 (stereo not given)	-89*	-10	3	0	2
O=C(O)C1CCN(c2ccc(S(=O)(=O)N3CCOCC3)cc2[N+](=O)[O-])CC1	-24	-4	-5	0	4
O=C(O)CN1C(=O)/C(=C/c2ccc(N3CCCCC3)o2)SC1=S	-14	8	-2	0	7
Cc1ccc(C)c(Nc2c([N+](=O)[O-])ccc3nonc23)c1	66	5	14	-1	108*
Nc1nc(Nc2ccccc2F)sc1C(=O)c1ccccc1	7	6	22	-3	34*
CCN(CC)c1nc2ccccc2n(Cc2cccc(OC)c2)c1=O	16	2	2	1	3
CN1CCN(c2ccc(NC(=O)c3cccc(S(=O)(=O)N4CCCC4)c3)cc2)CC1	-34*	-12	1	0	-1
O=C(Cc1c[nH]c2ccccc12)N1CCN(S(=O)(=O)c2cccc(Cl)c2Cl)CC1	20	-2	2	0	2
COc1ccc(S(=O)(=O)c2cnc3ccc(Cl)cc3c2N2CCCCC2C)cc1 (stereo not given)	-14	-5	-4	0	9
Cc1c(CNC2CCCCCC2)c(C(=O)O)c(C)n1Cc1ccc(F)cc1Cl	-9	-1	4	0	0
CCOc1cc(C(=O)Nc2cc(C)ccc2C)ccc1OCC(=O)N1CCCCC1	-90*	-11	0	0	2
O=C1c2ccc(Oc3ccc([N+](=O)[O-])cc3)cc2C(=O)N1CCCO	-37*	3	4	0	7
COc1ccc(OCC(=O)Nc2nc3ccc(NC(C)=O)cc3s2)cc1	7	3	4	0	0
CCc1cccc(NC(=O)CN2c3ccccc3S(=O)(=O)c3ccccc32)c1	-6	-4	6	1	4
COC(=O)c1ccc(Cl)cc1NC(=O)NCc1c(-n2cccc2)sc2c1CCCC2	-20	-2	0	-1	-1
CCC(=O)Nc1cccc(NC(=S)NC(=O)c2cccc(C)c2)c1	-38*	1	-1	-3	9
Cc1cc(NS(=O)(=O)c2ccc(NC(=O)/C=C/c3ccc(C)o3)cc2)nc(C)n1	-5	-1	6	0	0
CCCc1cc(N2CCN(c3ccccc3)CC2)n2cnnc2n1	3	-2	-3	-2	3

Source: PubChem (National Center for Advancing Translational Sciences (NCATS))
